Screening data: PubChem, National Center for Advancing Translational Sciences (NCATS)
The list is not random: actives were taken first. Their share in the collection is about 19%.
Pf growth 48h – P. falciparum growth inhibition at 48 hours (one generation); hit rate 5.9% among 310,000; Potency, µM (highest dose often 28.7 µM), actives largely listed as inhibitors; P. falciparum luciferase growth in erythrocytes, 48 h
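Compounds are pin-transferred into medium, infected erythrocytes (2% hematocrit, 0.1% parasitemia final) are added, and plates sit one parasite generation at 37 C in 5% CO2. Detection reagent is then added and luminescence measured.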
Pf growth 96h – P. falciparum growth inhibition at 96 hours | P. falciparum luciferase reporter growth, 96 h | hit rate 6.9% among 320,000 | Potency, µM (top dose mostly 28.7 µM), actives largely listed as inhibitors
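Cell-based qHTS: luciferase-tagged P. falciparum in erythrocytes (2% hematocrit, 0.05% parasitemia final) incubated with compounds for 96 hours, 37 C, 5% CO2; luciferase detection reagent then added and luminescence measured.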
Cycloheximide cs – affects cycloheximide protein synthesis inhibition readout, counter-screen; hit rate 12% among 300,000; max response, %; AID 2314; cell reporter, cycloheximide protein synthesis inhibition counterscreen; in the data active means max response mostly above about 13%, no sharp cut-off; inactive means mostly below about 14%; further: read at 38.3 µM for the half of the compounds with a filed dose
AMA1-RON2 inh – AMA1-RON2 (P. falciparum) interaction inhibition; AlphaScreen AMA1-biotinylated RON2 peptide binding; Potency, µM (titrated, usually from 58.2 µM), actives largely listed as inhibitors; hit rate 0.2% among 360,000; further: nearly all actives have a fitted effect of over 45% in size
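AMA1 (3D7) with his tag at 25 nM final met compounds first, then biotinylated RON2 peptide at 25 nM; detection used donor plus acceptor beads, 10 µg/mL apiece, read by AlphaScreen after 30 min at room temperature.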
SARS PLpro yeast – inhibitors of SARS-CoV papain-like protease in yeast; AID 485353; S. cerevisiae expressing SARS-CoV PLpro, growth rescue; Potency, µM (series often up to 32.9 µM), most hits filed as activators; hit rate 0.19% among 330,000; calls by dose curve; further: nearly all actives have a fitted effect of over 55% in size
Shiga toxin inh – inhibitors of Shiga toxin in Vero cells; inhibition, % at 38.7 µM; hit rate 9.2% among 290,000; Vero cells, Shiga toxin protein synthesis inhibition reporter; in the data active means inhibition mostly above about 28%, no sharp cut-off; inactive means mostly below about 43%
Each line names hits and unclear results; the compound was inactive in the other large screens. Unless noted, the call rests on the fitted dose curve; in most records, active means well fitted curve in the direction sought with a large enough effect; inconclusive means small, poorly fitted or top-dose-only effect, or another doubt; inactive means no such curve, though single readings can be large; an effect the other way counts as inactive or inconclusive.

O=C(NCc1cccs1)C(=O)NCC1OCCCN1S(=O)(=O)c1cc(F)ccc1F (stereo not given)	Pf growth 48h inconclusive
C=CCN1CCN(C(=O)c2cc3c(s2)CCC(CC)C3)CC1 (stereo not given)	Cycloheximide cs 36.5, Shiga toxin inh 50.3
COc1ccc(CCNC(=O)C(=O)c2c[nH]c3ccccc23)cc1OC	Pf growth 96h inconclusive
C=CCNC(=O)c1ccccc1NC(=O)c1ccccc1N(C)S(C)(=O)=O	none
O=C(/C=C\Nc1cccc(F)c1)c1ccc2c(c1)OCO2	Cycloheximide cs 28
CC(=O)N(C)c1ccc(NC(=O)c2ccccc2C(=O)O)cc1	none
CCC(C)c1ccc(C(C)NC(=S)NC2CCCCC2)cc1 (stereo not given)	Pf growth 48h 7.4µM, Pf growth 96h 9.3µM
CCc1ccc(NC(=O)CCc2ccc(C)o2)cc1	Cycloheximide cs 37 (no result: Shiga toxin inh)
CC/C(=N\NC(=O)c1c[nH]c2ccccc12)c1cccs1	Pf growth 48h inconclusive, Pf growth 96h 13.1µM, Cycloheximide cs 61.7, Shiga toxin inh 61.4
CCCCN1C(=O)/C(=C/C=C2/CC(C)(C)CN2C)SC1=S	Pf growth 96h inconclusive, Cycloheximide cs 30, AMA1-RON2 inh inconclusive
O=C(O)CNc1ncccc1[N+](=O)[O-]	none
CCn1c(=O)n(CC)c2cc(N3CCCC3)c(NC(=O)c3cc(Cl)ccc3OC)cc21	Pf growth 48h inconclusive, Pf growth 96h 8.3µM
CC(C)OCCCn1c(=O)c2ccccc2n2c(CCC(=O)NC3CCN(Cc4ccccc4)CC3)nnc12	Pf growth 48h inconclusive, Pf growth 96h 14.7µM
COc1cc(NC(=O)c2ccccc2F)c(OC)cc1NC(=O)CN1CCCCC1	AMA1-RON2 inh inconclusive
COc1cccc(N(C(=O)c2cnccn2)C(C(=O)NC2CCCCC2)c2ccc(Cl)cc2)c1 (stereo not given)	Pf growth 48h inconclusive, Pf growth 96h inconclusive
Cc1cccc(-n2cnc(C(=O)NC3CCCCCC3)c2)n1	Cycloheximide cs 60, Shiga toxin inh 76
N#Cc1cccc(NC(=O)CCc2ccc(S(=O)(=O)N3CCOCC3)cc2)c1	none (no result: Pf growth 48h, Pf growth 96h, Cycloheximide cs, Shiga toxin inh)
CC(/C=N/NC(=O)Cc1cccs1)=C\c1ccco1	Cycloheximide cs 41
Cc1onc(-c2ccccc2)c1C(=O)Nc1ccc2c(c1)OCO2	Pf growth 48h inconclusive, Pf growth 96h inconclusive
CCNc1ccc2c(Cl)cc(=O)oc2c1	Pf growth 96h inconclusive, Cycloheximide cs 19
Cc1c(C(=O)O)oc2c(F)cccc12	none
CCc1nc2c(OCc3ccc(F)c(F)c3)cccn2c1N(C)C(=O)c1cccs1	none (no result: Pf growth 48h, Pf growth 96h, Cycloheximide cs, SARS PLpro yeast, Shiga toxin inh)
CC(=O)Oc1ccc(C(=O)[C@H]2[C@H]3C(=O)N(c4ccc(C)cc4C)C(=O)[C@H]3[C@@H]3C=CC=NN32)cc1	Pf growth 48h inconclusive
CN(c1ccccc1)c1nc(N)c([N+](=O)[O-])c(N2CCCC2)n1	Cycloheximide cs 37, Shiga toxin inh 81
CCSc1ncc(Cl)c(C(=O)Nc2nc3ccc(OC)cc3s2)n1	none (no result: Pf growth 48h, Pf growth 96h, AMA1-RON2 inh, SARS PLpro yeast)
O=C(CSc1ncccn1)NC1CCS(=O)(=O)C1 (stereo not given)	none
CCCCn1c(O)c(/C=N/N2CCCCC2c2cccnc2)c(=O)[nH]c1=S (stereo not given)	Pf growth 96h inconclusive
COc1ccccc1CNC(=O)COC(=O)c1cc2ccccc2o1	none (no result: Pf growth 48h, Pf growth 96h, Cycloheximide cs, Shiga toxin inh)
CN(C)CC(=O)Nc1nc(-c2ccccc2)cs1	none (no result: Pf growth 48h)
CCC1CCCCN1C(=O)CSc1nnc(-c2ccc(Cl)cc2)o1 (stereo not given)	Pf growth 96h inconclusive (no result: Pf growth 48h)
CCN1C(=O)[C@H]2[C@H]3CN=C(SCc4ccc(C)cc4)N3[C@@](C)(C(=O)OC)[C@H]2C1=O	none (no result: Pf growth 48h, Pf growth 96h, Cycloheximide cs, Shiga toxin inh)
CC(C)NC(=O)CN1CCN(Cc2nc(C(c3ccccc3)c3ccccc3)no2)CC1	Pf growth 48h 9.3µM
O=C(Cn1nc([N+](=O)[O-])nc1Br)NC(c1ccccc1)c1ccccc1	Pf growth 96h inconclusive
CC(=O)c1ccc(N(C(=O)c2csnn2)C(C(=O)NC2CCCC2)c2ccccc2)cc1 (stereo not given)	none
COc1cccc(NC(=O)Cn2c(=O)c3c(ncn3Cc3ccccc3)n(Cc3ccccc3)c2=O)c1	Pf growth 96h 0.828µM (no result: Pf growth 48h)
